Data on 11 compounds can be found in PubChem BioAssay (NCI).

Holding throughout (assay): NCI-60 one-dose screen, 48 h (100 = growth as untreated, 0 = no growth, -100 = all killed)
Common to all, as to conditions: 10 µM unless noted

The test system of experiment [1] is NCI-H23 lung.
Experiment [2] deals with NCI-H226 lung.
The subject of experiment [3] is NCI-H322M lung.
Experiment [4] has as its system HOP-62 NSCLC.
Experiment [5] deals with NCI-H460 lung.
The test system of experiment [6] is HOP-92 NSCLC.
For experiment [7], the system named is NCI-H522 lung.
The test system of experiment [8] is A549/ATCC NSCLC.
For experiment [9], the system named is 786-0 renal.
Experiment [10] relates to COLO 205 colon.

About 83,000 compounds went through this panel and 20% of them were active in at least one assay; those are over-represented in the sample as a whole.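 How to read the values: 0–100, growth inhibition (40 = 60% inhibited); 0, no net growth; -100 to 0, cell death (-40 = 40% of starting cells died; -100 = all dead).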 A number with no mark means an inactive call. Calls of active or inactive are those of the source. Rule for the calls: active = growth percent below 10; inactive = the rest.

As to `Clc1cccc(NCOOC2(OOCNc3cccc(Cl)c3)CCCCC2)c1`, the growth in experiment [1] is 43.6%; in experiment [2] it was 94.7%; in [3], 73.7%; in experiment [4] it was 49.5%; in experiment [5] it was 77.2%; in [6] it was -46.3% (active). Moreover, the growth in experiment [7] is 14.7%; in experiment [8], 3.1% (active); in experiment [9], 10.8%; in experiment [10], 96.6%.
For the compound `CC1=C(CNO)C2=C(C)C3(CC3)[C@@](C)(O)C(=O)C2=C1`, the growth in experiment [1] was -24.8% (active); in [2] it was 25.3%; in experiment [3] it was -15.8% (active); in [4], 1.62% (active); in experiment [5], -0.969% (active); in experiment [6], -19.6% (active). For the same compound, the growth in [7] was -7.65% (active); in experiment [8], -7.8% (active); in experiment [9] it was -17.5% (active); in [10], -20.4% (active).
For `Cc1ccc(N2COOC3(OOC2)C2CC4CC(C2)CC3C4)cc1`, the growth was 89.5% in experiment [1]; 108% in experiment [2]; 98.7% in experiment [3]; 93.1% in experiment [4]; 103% in [5]; 95.5% in [6]. Moreover, the growth in experiment [7] is 92.5%; in experiment [8], 98.7%; in experiment [9], 96.1%; in experiment [10], 110%.
Take `COc1cc(NCCCN=C(N)N)c2ncccc2c1`: the growth is 14.1% in [1]; 86.2% in [2]; 74% in [3]; 73% in experiment [4]; 96.4% in [5]; 56.7% in experiment [6]. Besides, the growth was -10.2% (active) in [7], 84.8% in [8], 95.4% in experiment [9] and 89.8% in [10].
As to `COc1ccc2c(c1)c(C1(O)CC(CSC#N)OC1=O)cn2C(=O)c1ccc(Cl)cc1` (stereo not given), the growth in experiment [1] was 89.3%; in [2], 94.8%; in [3], 73.5%; in experiment [4], 104%; in experiment [5], 104%; in experiment [6], 109%. The growth in [7] was 95.9%; in experiment [8], 98.6%; in experiment [9] it was 102%; in [10], 127%.
Regarding `COc1cc2c(cc1OCc1ccccc1)C(CC(C)C)=[N+](C)CC2`, the growth in [1] is 56.4%; in experiment [2], 81.2%; in experiment [3] it was 97.8%; in experiment [4], 88.2%; in experiment [5] it was 92.1%; in experiment [6], 77.7%. Further, the growth in [7] was 66.3%; in experiment [8], 61%; in experiment [9] it was 95.6%; in [10], 56.9%.
As for `Oc1c(CCl)cc(Cl)cc1CCl`, the growth in experiment [1] is 100%; in experiment [2], 98.8%; in experiment [3], 123%; in experiment [4], 95.1%; in experiment [5], 108%; in experiment [6], 92.8%. Also, the growth in experiment [7] was 105%; in experiment [8], 116%; in [9], 114%; in experiment [10], 109%.
Regarding `CC(C)CCC(=O)O[C@H]1CC[C@H]2[C@@H]3CCC4=CC(=O)CC[C@]4(C)[C@H]3CC[C@]12C`, the growth was 95.2% in [1]; 97.5% in experiment [2]; 93.4% in experiment [3]; 102% in experiment [4]; 98.7% in [5]; 112% in experiment [6]. The growth was 93.3% in experiment [7], 96% in experiment [8], 105% in experiment [9] and 106% in experiment [10].
Regarding `CC[C@H](C)[C@H](NC(=O)c1ccccn1)C(=O)N(C)[C@H](C[C@@H](OC(C)=O)c1nc(C(=O)N[C@@H](Cc2ccccc2)C[C@H](C)C(=O)OC)cs1)C(C)C`, the growth in [1] was 28.3%; in experiment [2], 25.4%; in [3] it was 58.2%; in experiment [4], 26.9%; in experiment [5], 9.13% (active); in experiment [6] it was 91.9%. Besides, the growth is -33.8% (active) in [7], 32.2% in [8], 30.4% in experiment [9] and -21.2% (active) in experiment [10].
For `Cn1cc(-c2csc(-c3cn(CCCCN4CCCCC4)c4ccc(F)cc34)n2)c2cccnc21`, the growth in [1] is 79.8%; in experiment [2] it was 74.6%; in [3], 81.5%; in experiment [4] it was 88.8%; in experiment [5], 89.3%; in experiment [6], 51.7%. Moreover, the growth was 86.2% in experiment [7], 92.6% in experiment [8], -62% (active) in experiment [9] and 96.7% in experiment [10].
`O=C1C(Cl)=C(N2CCOCC2)C(=O)c2ccccc21`: the growth in experiment [1] was 85.2%; in experiment [2] it was 104%; in [3], 122%; in experiment [4], 105%; in experiment [5], 101%; in [6] it was -75.2% (active). Also, the growth was 75.1% in [7], 101% in experiment [8], 111% in experiment [9] and 106% in experiment [10].
